In assay [1] the target is Sphingosine kinase 1 (Homo sapiens) (UniProt Q9NYA1). As to conditions: at 1 µM.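 Note: mean SPHK1 inhibition value reported from the GSK PKIS kinase panel screen.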
Assay [2] has as its target T1, Sphingosine kinase 2 (Homo sapiens) (UniProt Q9NRA0).
T1 sequence (whole entry): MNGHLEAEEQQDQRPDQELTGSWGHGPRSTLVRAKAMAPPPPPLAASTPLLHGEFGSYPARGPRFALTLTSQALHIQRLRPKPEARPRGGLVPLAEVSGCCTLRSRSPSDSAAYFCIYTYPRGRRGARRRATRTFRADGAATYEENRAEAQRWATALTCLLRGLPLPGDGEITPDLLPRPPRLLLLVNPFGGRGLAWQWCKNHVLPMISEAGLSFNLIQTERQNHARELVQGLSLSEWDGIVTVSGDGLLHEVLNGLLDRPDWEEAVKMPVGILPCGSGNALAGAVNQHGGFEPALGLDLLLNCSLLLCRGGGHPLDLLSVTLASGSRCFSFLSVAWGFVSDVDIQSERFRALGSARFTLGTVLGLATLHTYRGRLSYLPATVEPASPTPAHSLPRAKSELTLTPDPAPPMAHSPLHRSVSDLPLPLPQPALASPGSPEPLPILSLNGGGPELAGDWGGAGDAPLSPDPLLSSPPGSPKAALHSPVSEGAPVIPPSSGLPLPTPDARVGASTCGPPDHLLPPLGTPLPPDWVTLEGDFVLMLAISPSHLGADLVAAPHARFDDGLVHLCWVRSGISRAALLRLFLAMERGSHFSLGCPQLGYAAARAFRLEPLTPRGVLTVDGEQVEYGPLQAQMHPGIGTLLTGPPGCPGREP
As to conditions: at 0.1 µM.

Assay [3] deals with T1, Sphingosine kinase 2 (Homo sapiens). Conditions: at 1 µM.
The target of assay [4] is Casein kinase II subunit alpha (Homo sapiens) (UniProt P68400). As to conditions: at 0.1 µM.
Assay [5] has the same target. As to conditions: at 1 µM.
Assay [6] deals with T2, Inhibitor of nuclear factor kappa-B kinase subunit alpha (Homo sapiens) (UniProt O15111).
T2 sequence (whole entry): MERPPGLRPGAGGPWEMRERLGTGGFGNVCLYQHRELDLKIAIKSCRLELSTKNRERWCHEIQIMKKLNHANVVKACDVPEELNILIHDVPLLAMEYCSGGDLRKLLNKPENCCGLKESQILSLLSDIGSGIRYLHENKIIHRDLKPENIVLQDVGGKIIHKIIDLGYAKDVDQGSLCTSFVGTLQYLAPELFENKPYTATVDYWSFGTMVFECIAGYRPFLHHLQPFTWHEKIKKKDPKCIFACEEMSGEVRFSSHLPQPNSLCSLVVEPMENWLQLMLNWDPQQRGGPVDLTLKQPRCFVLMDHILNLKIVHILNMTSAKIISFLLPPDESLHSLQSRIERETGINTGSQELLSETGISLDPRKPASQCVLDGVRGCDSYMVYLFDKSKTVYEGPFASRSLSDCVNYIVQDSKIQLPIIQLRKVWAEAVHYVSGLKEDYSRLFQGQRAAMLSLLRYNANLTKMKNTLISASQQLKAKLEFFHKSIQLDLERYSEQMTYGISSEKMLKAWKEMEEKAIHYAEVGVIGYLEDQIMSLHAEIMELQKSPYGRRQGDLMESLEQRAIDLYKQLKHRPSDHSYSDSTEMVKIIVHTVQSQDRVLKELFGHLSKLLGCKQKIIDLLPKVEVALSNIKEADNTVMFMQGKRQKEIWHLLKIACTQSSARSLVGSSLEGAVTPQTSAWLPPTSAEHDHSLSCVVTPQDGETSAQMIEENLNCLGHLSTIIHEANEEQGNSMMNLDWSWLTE
As to conditions: at 0.1 µM.

Assay [7] concerns the target T2, Inhibitor of nuclear factor kappa-B kinase subunit alpha (Homo sapiens). As to conditions: at 1 µM.
The target in assay [8] is T3, Inhibitor of nuclear factor kappa-B kinase subunit beta (Homo sapiens) (UniProt O14920).
T3 sequence (whole entry): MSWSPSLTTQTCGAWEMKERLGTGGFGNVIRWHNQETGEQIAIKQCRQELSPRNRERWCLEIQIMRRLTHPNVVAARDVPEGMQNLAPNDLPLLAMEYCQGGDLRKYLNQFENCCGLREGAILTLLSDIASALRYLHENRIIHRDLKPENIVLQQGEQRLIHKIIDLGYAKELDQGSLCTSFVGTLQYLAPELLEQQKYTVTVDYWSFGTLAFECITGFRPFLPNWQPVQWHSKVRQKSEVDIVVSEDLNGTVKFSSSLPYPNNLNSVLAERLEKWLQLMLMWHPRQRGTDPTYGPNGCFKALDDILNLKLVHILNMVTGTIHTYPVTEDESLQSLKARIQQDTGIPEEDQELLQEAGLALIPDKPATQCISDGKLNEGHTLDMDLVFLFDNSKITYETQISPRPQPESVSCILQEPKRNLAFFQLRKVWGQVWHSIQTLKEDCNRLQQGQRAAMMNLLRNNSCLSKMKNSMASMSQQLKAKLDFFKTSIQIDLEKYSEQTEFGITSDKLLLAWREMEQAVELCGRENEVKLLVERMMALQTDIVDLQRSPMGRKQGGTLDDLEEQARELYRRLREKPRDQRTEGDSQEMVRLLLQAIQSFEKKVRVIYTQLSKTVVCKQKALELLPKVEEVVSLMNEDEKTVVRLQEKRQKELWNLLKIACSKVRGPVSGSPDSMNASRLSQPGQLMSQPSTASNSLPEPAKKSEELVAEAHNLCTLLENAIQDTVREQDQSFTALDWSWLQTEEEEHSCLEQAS
As to conditions: at 0.1 µM.

Assay [9] has as its target T3, Inhibitor of nuclear factor kappa-B kinase subunit beta (Homo sapiens). As to conditions: at 1 µM.
Assay [10] addresses T4, Inhibitor of nuclear factor kappa-B kinase subunit epsilon (Homo sapiens) (UniProt Q14164).
T4 sequence (whole entry): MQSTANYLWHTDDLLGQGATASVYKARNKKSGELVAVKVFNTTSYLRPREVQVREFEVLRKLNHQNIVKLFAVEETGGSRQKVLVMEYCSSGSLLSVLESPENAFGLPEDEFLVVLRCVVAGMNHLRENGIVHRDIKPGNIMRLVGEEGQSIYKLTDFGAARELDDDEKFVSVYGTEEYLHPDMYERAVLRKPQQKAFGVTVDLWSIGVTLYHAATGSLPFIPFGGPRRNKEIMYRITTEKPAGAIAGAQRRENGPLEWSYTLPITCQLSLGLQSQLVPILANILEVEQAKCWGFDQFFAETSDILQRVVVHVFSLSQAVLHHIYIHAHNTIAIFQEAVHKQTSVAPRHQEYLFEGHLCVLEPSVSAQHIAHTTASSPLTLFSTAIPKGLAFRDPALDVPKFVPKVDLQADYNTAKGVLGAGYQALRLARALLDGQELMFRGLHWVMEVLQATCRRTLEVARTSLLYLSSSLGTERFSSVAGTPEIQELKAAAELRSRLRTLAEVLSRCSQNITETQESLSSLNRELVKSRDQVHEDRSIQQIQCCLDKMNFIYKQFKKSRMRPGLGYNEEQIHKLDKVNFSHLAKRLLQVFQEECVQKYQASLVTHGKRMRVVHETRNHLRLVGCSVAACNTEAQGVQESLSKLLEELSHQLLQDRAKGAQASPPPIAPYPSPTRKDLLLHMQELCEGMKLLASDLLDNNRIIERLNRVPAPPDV
As to conditions: at 0.1 µM.

Assay [11] deals with T4, Inhibitor of nuclear factor kappa-B kinase subunit epsilon (Homo sapiens). As to conditions: at 1 µM.
Assay [12] concerns the target T5, Serine/threonine-protein kinase Nek1 (Homo sapiens) (UniProt Q96PY6).
T5 sequence (whole entry): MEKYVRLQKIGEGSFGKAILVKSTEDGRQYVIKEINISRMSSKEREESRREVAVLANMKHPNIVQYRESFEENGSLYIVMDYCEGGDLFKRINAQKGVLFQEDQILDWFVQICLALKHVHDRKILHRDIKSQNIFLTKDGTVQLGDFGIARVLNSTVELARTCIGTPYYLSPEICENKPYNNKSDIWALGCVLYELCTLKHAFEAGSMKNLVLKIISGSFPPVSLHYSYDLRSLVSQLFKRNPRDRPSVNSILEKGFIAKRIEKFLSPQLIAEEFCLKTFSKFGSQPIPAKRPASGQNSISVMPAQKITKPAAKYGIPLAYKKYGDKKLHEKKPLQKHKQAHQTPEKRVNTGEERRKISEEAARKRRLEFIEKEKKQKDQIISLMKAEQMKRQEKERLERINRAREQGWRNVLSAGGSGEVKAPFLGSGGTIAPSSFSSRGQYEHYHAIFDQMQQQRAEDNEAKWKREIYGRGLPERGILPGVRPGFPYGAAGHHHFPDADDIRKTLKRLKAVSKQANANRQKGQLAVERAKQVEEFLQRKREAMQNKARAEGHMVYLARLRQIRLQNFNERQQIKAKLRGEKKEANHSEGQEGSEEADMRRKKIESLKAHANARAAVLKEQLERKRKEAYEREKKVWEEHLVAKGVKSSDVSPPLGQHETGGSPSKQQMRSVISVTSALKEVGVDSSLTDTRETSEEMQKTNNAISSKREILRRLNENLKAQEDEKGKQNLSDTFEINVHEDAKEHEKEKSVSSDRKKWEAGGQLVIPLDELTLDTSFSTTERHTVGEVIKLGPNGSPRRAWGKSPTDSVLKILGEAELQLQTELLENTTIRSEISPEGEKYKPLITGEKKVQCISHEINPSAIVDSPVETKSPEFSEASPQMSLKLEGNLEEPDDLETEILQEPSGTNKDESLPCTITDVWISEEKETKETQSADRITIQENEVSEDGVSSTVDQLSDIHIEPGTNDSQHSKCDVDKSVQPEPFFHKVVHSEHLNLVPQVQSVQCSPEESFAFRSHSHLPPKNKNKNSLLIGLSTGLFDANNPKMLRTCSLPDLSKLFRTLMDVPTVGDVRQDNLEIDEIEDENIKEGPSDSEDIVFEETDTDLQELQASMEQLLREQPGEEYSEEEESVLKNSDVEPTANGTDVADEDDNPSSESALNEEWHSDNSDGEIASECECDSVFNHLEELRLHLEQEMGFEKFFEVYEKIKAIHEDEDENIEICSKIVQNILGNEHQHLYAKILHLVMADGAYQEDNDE
As to conditions: at 0.1 µM.

The target of assay [13] is T5, Serine/threonine-protein kinase Nek1 (Homo sapiens). Conditions: at 1 µM.
Assay [14] has as its target T6, Serine/threonine-protein kinase Nek2 (Homo sapiens) (UniProt P51955).
T6 sequence (whole entry): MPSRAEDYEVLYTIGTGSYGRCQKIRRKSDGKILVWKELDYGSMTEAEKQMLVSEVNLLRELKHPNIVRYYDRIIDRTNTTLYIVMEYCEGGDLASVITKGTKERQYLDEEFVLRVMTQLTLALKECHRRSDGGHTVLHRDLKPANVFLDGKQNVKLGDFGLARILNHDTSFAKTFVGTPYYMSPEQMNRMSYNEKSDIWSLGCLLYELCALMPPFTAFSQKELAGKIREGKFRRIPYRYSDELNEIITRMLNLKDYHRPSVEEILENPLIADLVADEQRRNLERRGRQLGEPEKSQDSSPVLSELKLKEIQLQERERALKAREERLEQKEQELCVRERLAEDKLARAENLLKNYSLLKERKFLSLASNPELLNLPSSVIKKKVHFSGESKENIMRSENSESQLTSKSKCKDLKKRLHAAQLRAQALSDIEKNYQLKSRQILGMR
As to conditions: at 0.1 µM.

Assay [15] concerns the target T6, Serine/threonine-protein kinase Nek2 (Homo sapiens). As to conditions: at 1 µM.
The target in assay [16] is Serine/threonine-protein kinase Nek6 (Homo sapiens) (UniProt Q9HC98). As to conditions: at 0.1 µM.
Assay [17] shares this target. Conditions: at 1 µM.
Assay [18] deals with Serine/threonine-protein kinase Nek7 (Homo sapiens) (UniProt Q8TDX7). Conditions: at 0.1 µM.
The target is the same in assay [19]. Conditions: at 1 µM.
For assay [20], the target named is T7, Serine/threonine-protein kinase Nek9 (Homo sapiens) (UniProt Q8TD19).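 Note: reported value is the mean percent inhibition of NEK9.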
T7 sequence (whole entry): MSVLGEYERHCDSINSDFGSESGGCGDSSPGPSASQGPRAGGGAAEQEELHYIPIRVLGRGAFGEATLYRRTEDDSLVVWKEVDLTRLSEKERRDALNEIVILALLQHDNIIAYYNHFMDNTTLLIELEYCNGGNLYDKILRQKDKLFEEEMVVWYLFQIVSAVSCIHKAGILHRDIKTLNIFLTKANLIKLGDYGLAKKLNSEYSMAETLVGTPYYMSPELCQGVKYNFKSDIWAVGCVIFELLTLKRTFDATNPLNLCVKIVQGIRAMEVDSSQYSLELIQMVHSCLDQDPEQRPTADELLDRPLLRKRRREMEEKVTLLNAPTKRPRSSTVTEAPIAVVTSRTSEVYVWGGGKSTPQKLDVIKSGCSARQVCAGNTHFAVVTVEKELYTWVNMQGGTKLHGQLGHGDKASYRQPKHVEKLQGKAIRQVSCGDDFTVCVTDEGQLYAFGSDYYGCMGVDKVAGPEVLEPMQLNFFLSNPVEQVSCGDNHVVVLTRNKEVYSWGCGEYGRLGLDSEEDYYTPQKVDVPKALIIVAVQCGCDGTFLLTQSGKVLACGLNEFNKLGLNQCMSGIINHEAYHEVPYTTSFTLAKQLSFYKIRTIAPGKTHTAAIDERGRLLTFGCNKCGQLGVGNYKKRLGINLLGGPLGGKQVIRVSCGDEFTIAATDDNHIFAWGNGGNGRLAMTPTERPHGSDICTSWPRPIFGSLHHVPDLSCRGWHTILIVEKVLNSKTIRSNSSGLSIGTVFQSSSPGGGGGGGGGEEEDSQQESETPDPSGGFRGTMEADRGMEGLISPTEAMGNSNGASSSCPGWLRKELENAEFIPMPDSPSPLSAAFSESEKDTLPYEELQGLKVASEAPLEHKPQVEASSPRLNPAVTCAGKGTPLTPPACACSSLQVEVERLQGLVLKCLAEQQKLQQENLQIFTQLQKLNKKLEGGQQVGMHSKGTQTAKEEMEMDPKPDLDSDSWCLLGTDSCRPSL
As to conditions: at 0.1 µM.

Serine/threonine-protein kinase Nek7 (Homo sapiens), sequence (Q8TDX7 whole entry, looked up): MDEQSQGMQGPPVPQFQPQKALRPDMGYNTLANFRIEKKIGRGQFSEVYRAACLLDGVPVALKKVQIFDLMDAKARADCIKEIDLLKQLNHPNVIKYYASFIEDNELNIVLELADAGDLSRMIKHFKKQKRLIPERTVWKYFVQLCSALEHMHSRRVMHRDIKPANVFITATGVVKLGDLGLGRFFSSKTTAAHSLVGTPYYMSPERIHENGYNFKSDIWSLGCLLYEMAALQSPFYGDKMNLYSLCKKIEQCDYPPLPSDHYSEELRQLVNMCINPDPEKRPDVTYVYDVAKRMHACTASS
Casein kinase II subunit alpha (Homo sapiens), sequence (P68400 whole entry, looked up): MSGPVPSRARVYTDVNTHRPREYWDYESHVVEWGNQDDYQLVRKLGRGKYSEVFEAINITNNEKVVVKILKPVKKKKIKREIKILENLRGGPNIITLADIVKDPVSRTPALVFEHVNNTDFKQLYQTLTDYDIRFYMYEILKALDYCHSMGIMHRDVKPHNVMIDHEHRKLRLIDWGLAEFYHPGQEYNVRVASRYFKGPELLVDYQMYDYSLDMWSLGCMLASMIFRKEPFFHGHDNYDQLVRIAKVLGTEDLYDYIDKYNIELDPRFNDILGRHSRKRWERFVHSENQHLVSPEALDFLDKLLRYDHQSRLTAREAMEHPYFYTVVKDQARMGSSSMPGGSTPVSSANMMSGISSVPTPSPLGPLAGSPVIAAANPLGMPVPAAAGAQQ
Serine/threonine-protein kinase Nek6 (Homo sapiens), sequence (Q9HC98 whole entry): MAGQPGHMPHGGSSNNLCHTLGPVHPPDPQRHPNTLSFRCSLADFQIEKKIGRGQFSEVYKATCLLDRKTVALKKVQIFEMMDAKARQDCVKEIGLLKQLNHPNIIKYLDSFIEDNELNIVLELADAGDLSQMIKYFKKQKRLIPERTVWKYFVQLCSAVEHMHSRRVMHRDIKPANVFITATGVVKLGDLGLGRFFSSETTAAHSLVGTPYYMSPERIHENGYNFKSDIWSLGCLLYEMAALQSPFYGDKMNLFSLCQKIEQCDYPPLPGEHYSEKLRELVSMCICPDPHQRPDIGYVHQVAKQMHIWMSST
Sphingosine kinase 1 (Homo sapiens), sequence (Q9NYA1 whole entry): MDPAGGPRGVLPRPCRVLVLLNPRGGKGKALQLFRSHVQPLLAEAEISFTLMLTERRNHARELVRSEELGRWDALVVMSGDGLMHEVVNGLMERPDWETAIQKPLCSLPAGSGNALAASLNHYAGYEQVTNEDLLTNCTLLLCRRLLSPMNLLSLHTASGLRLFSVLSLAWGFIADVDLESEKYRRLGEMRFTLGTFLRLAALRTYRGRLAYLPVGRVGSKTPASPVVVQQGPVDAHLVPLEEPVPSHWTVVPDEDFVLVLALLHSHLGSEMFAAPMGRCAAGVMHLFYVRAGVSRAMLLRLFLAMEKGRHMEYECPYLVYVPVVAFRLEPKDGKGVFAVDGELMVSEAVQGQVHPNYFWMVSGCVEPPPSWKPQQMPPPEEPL

In the case of `CNC(=O)c1ncccc1Nc1nc(Nc2cc3c(cc2OC)CCCN3C(=O)CN(C)C)nc2[nH]ccc12`, the inhibition (commonly the change of the read-out against control, counted positive when it falls) in assay [1] is -0.03%; in assay [2], -0.11%; in [3], -1.01%; in assay [4], 6.76%; in assay [5], 22.8%; in [6], 12.9%. Also, the inhibition was 7.49% in assay [7]; 2.85% in assay [8]; -0.65% in assay [9]; 5.04% in [10]; 10.1% in [11]; 0.87% in assay [12]. The inhibition in assay [13] was 2.58%; in assay [14], 4.37%; in [15], 3.89%; in assay [16], 2.87%; in assay [17], -0.46%; in assay [18] it was 3.53%. In addition, the values for the inhibition in assay [19] and in assay [20] were 7.42% and 5.86%, respectively.

Source of the values: ChEMBL document CHEMBL1961873, “Compounds: GSK PKIS; Assays: Nanosyn kinase panel” (2012).
